Laboratory results taken from PubChem BioAssay (NCATS).
Several values for one entry are separate records, joined by “and”; a condition that tells them apart may be missing. Identical values can stand only once. Inconclusive results are not listed. A number with no mark means an inactive call. Activity calls are given as the source filed them. Calls come from the whole dose curve; as a rule, active = well fitted curve in the direction sought with a large enough effect; inconclusive = small, poorly fitted or top-dose-only effect, or another doubt; inactive = no such curve, though single readings can be large; an effect the other way counts as inactive or inconclusive.

How the values were obtained:
[1] = Viability qHTS for spleen associated tyrosine kinase inhibitor (SYKi) drug resistant MV4-11 cells (AID 1963824); settings: SYKi-resistant MV4-11 viability, CellTiter-Glo, 72 h; series mostly up to 45 µM; note: nearly all actives have a fitted effect of over 35% in size
Procedure, shortened: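 CellTiter-Glo luminescence, read 10 min after reagent addition, reports viability after a 72 hr compound exposure. Cells are an MV4-11 line made resistant to SYK inhibition, seeded at 500 per well onto compound-containing plates.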

[2] = Cellular viability qHTS for adrenocortical cancer (ACC) cell line SW-13 (AID 1963989); settings: SW-13 ACC cells viability, CellTiter-Glo, 48 h; activity (max response): active compounds read low; note: nearly all actives have a fitted effect of over 65% in size;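 for activity (max response): cells grown in serum-free medium with ITS supplement; % is set by controls: 0 for no effect and ±100 for the full control effect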
Procedure, shortened: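 IC50 and maximal-response values come from four-parameter logistic fits of titration data. SW-13 cells in serum-free medium received compounds (up to 46 uM final) for 48 h before CellTiter-Glo luminescence.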

[3] = Cellular viability qHTS for adrenocortical cancer (ACC) cell line NCI-H295R (AID 1963990); settings: CellTiter-Glo ATP luminescence, 48 h; series mostly up to 46.1 µM; note: nearly all actives have a fitted effect of over 60% in size;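 for activity change, negative = viability loss: 0% = DMSO only wells and -100% = full killing with cytotoxic reference compound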
Procedure, shortened: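 Adrenocortical carcinoma cells, suspended at 300 000 cells/mL in serum-free DMEM plus ITS, rested overnight before pin transfer of compound. After two days' incubation, ATP-dependent luminescence was recorded and curve-fitted.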
Potency is the fitted concentration of half-maximal effect.

## CCc1cccc2c3c([nH]c12)[C@@](CC)(CC(=O)O)OCC3
[1]
  Potency: 14.8 µM (active)
[2]
  activity (max response): -21.1%
[3]
  Potency: inactive

## CC1(C)S[C@@H]2[C@H](NC(=O)Cc3ccccc3)C(=O)N2[C@H]1C(=O)O (tested in a mixture with another compound)
[1]
  Potency: inactive
[2]
  activity (max response): 7.44%
[3]
  Potency: inactive

## CC1(C)C(N(O)C(=O)Nc2ccc(Cl)cc2)N(c2ccc(Cl)cc2)C(=O)N1CC(=O)N/N=C/C=C/c1ccc([N+](=O)[O-])o1 (configuration not stated)
[1]
  Potency: 2.63 µM (active)
[2]
  Potency: 25.1 µM (active)
[3]
  Potency: 20 µM (active)

## N#Cc1c(N)nc(N)nc1N[C@H](c1nc2c(F)ccc(Cl)c2c(=O)n1-c1cccnc1)C1CC1
[1]
  Potency: 10.5 µM (active)
[2]
  activity (max response): -22.7%
[3]
  Potency: 22.4 µM (active)

## COC(=O)C1=C(C)NC(c2ncc(F)cc2F)=N[C@@H]1c1ccc(F)cc1Cl
[1]
  Potency: 20.9 µM (active)
[2]
  activity (max response): -20.4%
[3]
  Potency: inactive

## Cc1onc(-c2ccccc2)c1-c1ccc(S(N)(=O)=O)cc1
[1]
  Potency: 14.8 µM (active)
[2]
  activity (max response): -10.6% and -23.5%
[3]
  Potency: inactive

## NS(=O)(=O)c1ccc(Cc2c(-c3cccc(-c4ccccc4)c3)nn(-c3nc(C(=O)O)cs3)c2CC2CC2)cc1
[1]
  Potency: 10.5 µM (active)
[2]
  Potency: 31.6 µM (active)
[3]
  Potency: 28.2 µM (active)

## CC1(C)CC[C@]2(C(=O)O)CC[C@]3(C)C(=CC[C@@H]4[C@@]5(C)C[C@@H](O)[C@H](O)C(C)(C)[C@@H]5CC[C@]43C)[C@@H]2C1
[1]
  Potency: 18.6 µM (active)
[2]
  activity (max response): -1.16%
[3]
  Potency: inactive

## CN(C)Cc1ccc(S(=O)(=O)n2ccc(/C=C/C(=O)NO)c2)cc1
[1]
  Potency: 2.35 µM (active)
[2]
  Potency: 12.6 µM (active)
[3]
  Potency: 3.16 µM (active)

## COC(=O)C(c1ccccc1Cl)N1CCc2sccc2C1 (configuration not stated)
[1]
  Potency: inactive
[2]
  activity (max response): 0.0767%
[3]
  Potency: inactive

## CC(=O)OCC(=O)[C@@]1(O)CCC2C3CCC4=CC(=O)CC[C@]4(C)C3[C@@H](O)C[C@@]21C (some centres not stated)
[1]
  Potency: inactive
[2]
  activity (max response): -1.87%
[3]
  Potency: inactive

## Nc1cccc2c1CN([C@H]1CCC(=O)NC1=O)C2=O
[1]
  Potency: inactive
[2]
  activity (max response): -17.5%
[3]
  Potency: inactive

## COc1cc(NC(C)CCCN)c2ncccc2c1 (configuration not stated)
[1]
  Potency: 5.31 µM (active)
[2]
  Potency: 4.61 µM (active)
[3]
  Potency: 8.2 µM (active)

## Nc1nc(N)c2nc(-c3cccc(Cl)c3)c(N)nc2n1
[1]
  Potency: 1.48 µM (active)
[2]
  Potency: 1.26 µM (active)
[3]
  Potency: 1.12 µM (active)

## Cc1cc(OI)c(C(C)C)cc1-c1cc(C(C)C)c(OI)cc1C
[1]
  Potency: inactive
[2]
  activity (max response): 11.4%
[3]
  Potency: inactive

## C[n+]1cc2c3c(ccc2c2ccc4cc5c(cc4c21)OCO5)OCO3
[1]
  Potency: 1.3 µM (active)
[2]
  Potency: 2.24 µM (active)
[3]
  Potency: 1.42 µM (active)

## CNC(=O)c1cccc2cc(Oc3ccnc4cc(OCC5(N)CC5)c(OC)cc34)ccc12
[1]
  Potency: 14.8 µM (active) and 20.6 µM (active)
[2]
  Potency: 28.2 µM (active)
[3]
  Potency: 22.4 µM (active)

## Cc1cc(C(C#N)c2ccc(Cl)cc2)c(Cl)cc1NC(=O)c1cc(I)cc(I)c1O (configuration not stated)
[1]
  Potency: 18.8 µM (active) and 23.1 µM (active)
[2]
  Potency: 4.11 µM (active)
[3]
  Potency: 3.66 µM (active)

## CCOC(=O)N[C@@H]1CC[C@@H]2[C@@H](C1)C[C@H]1C(=O)O[C@H](C)[C@H]1[C@H]2/C=C/c1ccc(-c2cccc(F)c2)cn1
[1]
  Potency: 13.2 µM (active)
[2]
  activity (max response): -18%
[3]
  Potency: inactive

## CCOC(=O)[C@H](CCc1ccccc1)N[C@@H](C)C(=O)N1[C@H](C(=O)O)C[C@@H]2CCC[C@@H]21
[1]
  Potency: inactive
[2]
  activity (max response): 3.72% and 7.5%
[3]
  Potency: inactive

## COC(=O)c1nc(Cl)c(Cl)nc1N
[1]
  Potency: 0.596 µM (active)
[2]
  Potency: 8.2 µM (active)
[3]
  Potency: 0.103 µM (active)

## CC(C)[C@H](CO)Nc1nc(Nc2ccc(C(=O)O)c(Cl)c2)c2ncn(C(C)C)c2n1
[1]
  Potency: 16.6 µM (active)
[2]
  activity (max response): 10.6%
[3]
  Potency: inactive

## CCOC(=O)NNc1ccc(N(CC)CC(C)O)nn1 (configuration not stated)
[1]
  Potency: inactive
[2]
  activity (max response): -8.2%
[3]
  Potency: inactive

## Nc1nc(Nc2ccc3c(c2)CC[C@@H](N2CCCC2)CC3)nn1-c1cc2c(nn1)-c1ccccc1CCC2
[1]
  Potency: 0.417 µM (active)
[2]
  Potency: 14.1 µM (active)
[3]
  Potency: 10 µM (active)

## CCCCOc1nc(N)c2c(n1)N(Cc1cccc(CN3CCCC3)c1)CC(=O)N2
[1]
  Potency: 23.5 µM (active)
[2]
  activity (max response): -4.22%
[3]
  Potency: inactive

## CCC(C(=O)NC(=O)NC(C)=O)c1ccccc1 (configuration not stated)
[1]
  Potency: inactive
[2]
  activity (max response): -1.46%
[3]
  Potency: inactive

## Cc1cc2nc3ccc(=[N+](C)C)cc-3sc2cc1N
[1]
  Potency: 1.68 µM (active)
[2]
  Potency: 4.61 µM (active)
[3]
  Potency: 5.8 µM (active)

## COc1cc(N)c(Cl)cc1C(=O)NC1CCN(CCCOc2ccc(F)cc2)CC1OC (configuration not stated)
[1]
  Potency: 23.7 µM (active)
[2]
  activity (max response): -12.2%
[3]
  Potency: inactive

## N#Cc1cc(NC(=O)C(=O)O)c(Cl)c(NC(=O)C(=O)O)c1
[1]
  Potency: inactive
[2]
  activity (max response): 14%
[3]
  Potency: inactive

## C1=CC2C3C=CC(C3)C2C1 (configuration not stated)
[1]
  Potency: inactive
[2]
  activity (max response): 5.69%
[3]
  Potency: inactive

## C[C@@H]1C[C@H]2[C@@H]3C[C@H](F)C4=CC(=O)C=C[C@]4(C)[C@@]3(F)[C@@H](O)C[C@]2(C)[C@@]1(O)C(=O)CO
[1]
  Potency: 2.11 µM (active)
[2]
  activity (max response): -1.7%
[3]
  Potency: inactive

## COc1ccc2[nH]c(C(=O)N3CCC(CC(C)(C)O)CC3)cc2c1
[1]
  Potency: 18.6 µM (active)
[2]
  activity (max response): -4.14%
[3]
  Potency: inactive

## CC1=C(/C=C/C(C)=C/C=C/C(C)=C/C(=O)Nc2ccc(O)cc2)C(C)(C)CCC1
[1]
  Potency: 2.66 µM (active) and 7.42 µM (active)
[2]
  Potency: 1.84 µM (active)
[3]
  Potency: 4.61 µM (active)

## CCc1nnc(NS(=O)(=O)c2ccc(N)cc2)s1
[1]
  Potency: inactive
[2]
  activity (max response): 4.19%
[3]
  Potency: inactive

## CN1CC[C@H](c2c(O)cc(O)c3c(=O)cc(-c4ccccc4Cl)oc23)[C@H](O)C1
[1]
  Potency: 0.299 µM (active)
[2]
  Potency: 0.184 µM (active)
[3]
  Potency: 0.103 µM (active)

## CCOC(=O)O[C@]1(C(=O)OCCl)CC[C@H]2[C@@H]3CCC4=CC(=O)C=C[C@]4(C)[C@H]3[C@@H](O)C[C@@]21C
[1]
  Potency: inactive
[2]
  activity (max response): 8.33% and -8.79%
[3]
  Potency: inactive

## CC(/C=C1\SC(=S)N(CC(=O)O)C1=O)=C\c1ccccc1
[1]
  Potency: inactive
[2]
  activity (max response): 4.22%
[3]
  Potency: inactive

## CS(=O)(=O)Nc1ccc([N+](=O)[O-])cc1Oc1ccccc1
[1]
  Potency: 14.8 µM (active)
[2]
  activity (max response): 9.34% and -1.91%
[3]
  Potency: inactive

## CC(=O)O[C@]1(C(C)=O)CC[C@H]2[C@@H]3C=C(Cl)C4=CC(=O)[C@@H]5C[C@@H]5[C@]4(C)[C@H]3CC[C@@]21C
[1]
  Potency: 14.6 µM (active)
[2]
  activity (max response): -7.85% and -11.2%
[3]
  Potency: inactive

## Cn1ncc(Cl)c1-c1cc(C(=O)NC(CN)Cc2ccc(F)c(F)c2)oc1Cl (configuration not stated)
[1]
  Potency: 4.68 µM (active)
[2]
  Potency: 28.2 µM (active)
[3]
  Potency: 3.16 µM (active)

## COc1cc(/C=C/C(=O)O[C@H]2CC[C@]34C[C@]35CC[C@]3(C)[C@@H]([C@H](C)CCC=C(C)C)CC[C@@]3(C)[C@@H]5CC[C@H]4C2(C)C)ccc1O
[1]
  Potency: 16.4 µM (active)
[2]
  Potency: 14.6 µM (active)
[3]
  Potency: 18.4 µM (active)

## C/C(=C(\CCOP(=O)(O)O)SC(=O)c1ccccc1)N(C=O)Cc1cnc(C)nc1N
[1]
  viability, % of control: 78.4% [at 4.97 µM]
[2]
  activity (max response): 11.3%
[3]
  activity change, negative = viability loss: 7.45% [at 3.81 µM]

## Nc1ncccc1-c1nc2ccc(-c3ccccc3)nc2n1-c1ccc(C2(N)CCC2)cc1
[1]
  Potency: 5.25 µM (active)
[2]
  Potency: 25.1 µM (active)
[3]
  Potency: 3.98 µM (active)

## COc1cc2c(cc1O)CCN[C@]21CS[C@@H]2c3c(OC(C)=O)c(C)c4c(c3[C@H](COC1=O)N1[C@@H]2[C@H]2c3c(cc(C)c(OC)c3O)C[C@@H]([C@@H]1O)N2C)OCO4
[1]
  Potency: 0.0015 µM (active)
[2]
  Potency: 0.0038 µM (active)
[3]
  Potency: 0.0094 µM (active)

## CC(C)(Oc1ccc(CCNC(=O)c2ccc(Cl)cc2)cc1)C(=O)O
[1]
  Potency: inactive
[2]
  activity (max response): -0.538%
[3]
  Potency: inactive

## Oc1ccc(Cl)cc1Cc1cc(Cl)ccc1O
[1]
  Potency: 11.9 µM (active)
[2]
  Potency: 5.17 µM (active)
[3]
  Potency: 5.17 µM (active)

## COc1cc([C@H]2Oc3cc([C@H]4Oc5cc(O)cc(O)c5C(=O)[C@@H]4O)ccc3O[C@@H]2CO)ccc1O
[1]
  Potency: 18.6 µM (active)
[2]
  activity (max response): 11.7% and -16.7%
[3]
  Potency: inactive

## CC(=O)O[C@]1(C(C)=O)CC[C@H]2[C@@H]3C=C(Cl)C4=CC(=O)CC[C@]4(C)[C@H]3CC[C@@]21C
[1]
  Potency: 11.9 µM (active)
[2]
  activity (max response): -0.809%
[3]
  Potency: inactive

## CC(C)=CCC/C(C)=C/CC/C(C)=C/C(=O)OCC(=O)[C@@]1(O)CC[C@H]2[C@@H]3CCC4=CC(=O)C=C[C@]4(C)[C@H]3[C@@H](O)C[C@@]21C
[1]
  Potency: 9.44 µM (active)
[2]
  activity (max response): 9.99%
[3]
  Potency: inactive

## CC(=O)N(c1onc(C)c1C)S(=O)(=O)c1ccc(N)cc1
[1]
  Potency: inactive
[2]
  activity (max response): 0.743%
[3]
  Potency: inactive

## O=C(O)CNC(=O)CNC(=O)CNC(=O)CSC(=O)c1ccccc1
[1]
  Potency: inactive
[2]
  activity (max response): -23.1%
[3]
  Potency: inactive

## O=C(NC[C@H](O)CN1CCc2ccccc2C1)c1ccnc(NC2CCC2)c1
[1]
  Potency: 6.61 µM (active)
[2]
  activity (max response): -19.6%
[3]
  Potency: inactive

## CC1CCC(n2c3cnccc3c3cnc(Nc4ccc5c(n4)CCN(C(=O)CO)C5)nc32)CC1 (configuration not stated)
[1]
  Potency: 164 nM (active) and 170 nM (active)
[2]
  activity (max response): -7.81%
[3]
  activity change, negative = viability loss: 3.35% [at 9.17 µM]

## CCCCNc1ccc(C(=O)OCCN(C)C)cc1
[1]
  Potency: inactive
[2]
  activity (max response): 4.21%
[3]
  Potency: inactive
